A selection: hits, their analogues and other compounds. The true share with any hit is near 18%.
VDR inh = vitamin D3 receptor (human) inhibition; 400,000 compounds, 0.93% hits; P11473; VDR-SRC2-3 peptide fluorescence polarization, 2 h; Potency, µM, usual class: inhibitors
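Signal is fluorescence polarization, reporting how far test compounds block the interaction of VDR with the SRC2-3 coregulator peptide after a 2 h room-temperature incubation.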
DT40 TDP1 CPT = DT40-hTDP1 cell growth loss with CPT. chicken DT40 Tdp1-/-;hTDP1 cells + 20 nM CPT, ATP luminescence, 48 h. Potency, µM (top dose mostly 46.2 µM), hits mostly inhibitors. 420,000 compounds, 12% hits. AID 686979; note: nearly all actives have a fitted effect of over 55% in size
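Chicken DT40 Tdp1-/- cells complemented with human TDP1, 400 cells/well, exposed to compounds plus 20 nM camptothecin for at least 48 h at 37 C; viability read as ATP content by CellTiter-Glo luminescence.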
TDP1 inh = inhibitors of human tyrosyl-DNA phosphodiesterase TDP1 | 350,000 compounds, 0.28% hits | Potency, µM (highest dose often 130 µM), usual class: inhibitors | recombinant TDP1, AlphaScreen DNA substrate cleavage | Q9NUW8; note: nearly all actives have a fitted effect of over 40% in size
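Recombinant E. coli-expressed Tdp1 (1 nM) preincubated with compound 15 min at RT, then 5'-biotin/3'-phosphotyrosine-FITC DNA substrate (15 nM) added for 5 min. AlphaScreen beads (10 ug/ml) added, 10 min RT; tyrosine-FITC cleavage read as signal loss.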
TDP1 cell noCPT = qHTS for Inhibitors of human tyrosyl-DNA phosphodiesterase 1 (TDP1): qHTS in cells in absence of CPT; DT40 Tdp1-/- hTDP1 cells, no CPT, ATP luminescence, 48 h; Potency, µM (titrated, usually from 46.2 µM), usual class: inhibitors; 420,000 compounds, 15% hits; note: nearly all actives have a fitted effect of over 55% in size
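Stably hTDP1-transfected Tdp1-null chicken DT40 cells were treated with library compounds minus camptothecin and grown for at least 48 hr at 37 °C, after which cellular ATP was quantified by luminescence.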
GCN5L2 inh = blocks human GCN5L2 histone acetyltransferase. 390,000 compounds, 0.21% hits. Q92830. Potency, µM (top dose mostly 58.9 µM), most hits filed as inhibitors. AID 504327. GCN5L2 HAT assay, ThioGlo1 CoA-SH fluorescence
Target sequence (Q92830 whole entry, looked up): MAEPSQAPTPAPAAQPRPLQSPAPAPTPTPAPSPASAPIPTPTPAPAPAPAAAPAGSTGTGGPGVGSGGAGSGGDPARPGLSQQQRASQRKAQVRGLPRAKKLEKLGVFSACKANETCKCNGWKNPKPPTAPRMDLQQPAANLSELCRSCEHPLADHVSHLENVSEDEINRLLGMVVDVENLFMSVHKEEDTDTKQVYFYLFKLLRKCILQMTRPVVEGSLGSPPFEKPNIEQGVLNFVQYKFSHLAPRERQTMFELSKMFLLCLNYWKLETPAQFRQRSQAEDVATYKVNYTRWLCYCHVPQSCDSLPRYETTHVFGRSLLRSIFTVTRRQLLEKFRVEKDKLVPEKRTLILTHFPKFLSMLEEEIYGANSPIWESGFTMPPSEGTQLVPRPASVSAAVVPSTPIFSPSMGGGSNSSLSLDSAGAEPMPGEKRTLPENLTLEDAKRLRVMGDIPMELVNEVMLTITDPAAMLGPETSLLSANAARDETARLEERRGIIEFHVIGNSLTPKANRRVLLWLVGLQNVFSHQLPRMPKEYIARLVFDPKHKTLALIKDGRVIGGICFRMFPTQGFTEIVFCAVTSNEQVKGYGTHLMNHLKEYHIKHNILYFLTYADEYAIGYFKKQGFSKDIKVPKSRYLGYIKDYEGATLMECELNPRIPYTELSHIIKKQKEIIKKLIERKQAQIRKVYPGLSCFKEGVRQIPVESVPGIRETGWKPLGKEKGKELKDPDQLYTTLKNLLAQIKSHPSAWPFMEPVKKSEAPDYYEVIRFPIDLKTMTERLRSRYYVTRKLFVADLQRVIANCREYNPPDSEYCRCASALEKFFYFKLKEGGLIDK
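Free CoA generated was detected with ThioGlo1 (50uM) fluorescence at Ex340nm/Em540nm, read immediately and after 20 min at room temperature. Enzyme, 20 nM in HEPES pH 7.5 buffer, saw compounds 15 min before adding 75uM H3(1-25) peptide and 70uM acetyl-CoA.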
PLK1 PBD block = PLK1 (human) polo-box domain binding inhibition; 360,000 compounds, 2.8% hits; Plk1 PBD binding of FITC phosphopeptide, fluorescence polarization; P53350; Potency, µM, usual class: inhibitors; AID 720504; note: series mostly up to about 57 µM; nearly all actives have a fitted effect of over 65% in size
Hits are given with their value; . = inactive; ? = inconclusive; / = no result shown; [ ] = another dose, or the depositor's remark. Calls come from the whole dose curve; as a rule, active = well fitted curve in the direction sought with a large enough effect; inconclusive = small, poorly fitted or top-dose-only effect, or another doubt; inactive = no such curve, though single readings can be large; an effect the other way counts as inactive or inconclusive.

SMILES | VDR inh | DT40 TDP1 CPT | TDP1 inh | TDP1 cell noCPT | GCN5L2 inh | PLK1 PBD block
CN(C)CCNc1nc(-c2ccccc2F)c2sccc2n1 | / | ? | / | . | / | .
CC(=O)N1CCCc2cc(S(=O)(=O)N(C)CC(=O)Nc3ccc(F)c(Cl)c3)ccc21 | . | 10µM | . | 21µM | . | /
CC(=O)Nc1cnc(-c2cc(C)c(O)c(C)c2)cn1 | / | ? | / | . | / | .
CCOC(=O)c1nc(Nc2cc(C)cc(C)c2)c2ccccc2n1 | . | 18.4µM | . | 20.6µM | . | .
COc1ccccc1NS(=O)(=O)c1cccc(NC(=S)NCCN2CCOCC2)c1 | . | . | . | ? | . | 24µM
Cc1cccnc1C(NC(=O)C1CCN(Cc2ccc(Cl)cc2)CC1)c1ccc(F)cc1 (configuration not stated) | / | 26µM | / | 21µM | / | .
C/C=C/c1ccc(OCCOCCOc2cccc3cccnc23)c(OC)c1 | . | 23µM | . | 15µM | . | .
CCCCCCCCN1C(=O)[C@H](CC(=O)NCCCC)C[C@@]2(C(=O)OC)CCCCC=C12 | / | 16µM | / | 12µM | / | .
O=C(N=Nc1c(O)n(Cc2ccccc2)c2ccccc12)c1ccc(O)cc1 | . | ? | . | 23µM | . | .
COc1ccc2c(c1)c1c(c(=O)n(-c3ccc(OC)c(OC)c3)c(=O)n1Cc1ccc(F)cc1)n2C | . | . | . | . | . | /
CCCC(c1nnnn1Cc1ccccc1)N1CCN(c2ccccc2OC)CC1 (configuration not stated) | . | ? | . | ? | . | .
C[C@H](NC(=O)OC(C)(C)C)C(=O)NCC1CCC(C(=O)N[C@@H](Cc2ccccc2)C(=O)O)CC1 (some centres not stated) | . | . | / | . | . | .
COC(=O)c1cc(=O)n(CCc2ccc(OC)cc2)c(=Nc2ccc(F)c(Cl)c2)s1 | . | ? | . | ? | . | .
CCCC(=O)N(Cc1cc(=O)[nH]c2ccccc12)c1ccc(C)cc1C | . | . | / | ? | . | .
CC(=O)Nc1ccc(S(=O)(=O)NCCSCc2ccccc2Cl)cc1 | . | 9.2µM | . | 18µM | . | .
COc1cccc(COc2cc3ccccc3nc2C)c1 | . | 10µM | . | 9.2µM | . | .
COc1ccc(Br)cc1CN1CCCC(C(=O)N2CCCCCC2)C1 (configuration not stated) | . | ? | . | 23µM | . | .
CC(=O)N1CCCC1c1nc2ccccc2n1Cc1c(F)cccc1Cl (configuration not stated) | . | ? | . | ? | . | /
CCN1CCN(C(=S)Nc2ccccc2Cl)CC1 | . | 11µM | . | ? | . | .
COc1cc(OC)cc(-c2c(-c3cccs3)c3cc(Br)ccc3n2C)c1 | . | . | . | . | . | .
O=C(NCc1cccc(Br)c1)c1ccc(-n2cnc3cccnc32)cc1 | . | ? | . | ? | . | /
CCOc1ccc(-n2c(N)c(C(=O)N3CCN(C)CC3)sc2=S)cc1 | . | . | . | . | . | .
C=CCNc1nc(NCCOc2ccccc2Cl)c2sc(-c3ccccc3)cc2n1 | / | 15µM | / | 15µM | / | .
Cc1sc2nc(COC(=O)c3c(F)cccc3F)[nH]c(=O)c2c1C | . | . | . | ? | . | .
Cc1ccccc1C(C(=O)NC1CCCC1)N(C(=O)CNC(=O)c1ccco1)c1cccnc1 (configuration not stated) | / | / | . | / | . | /
SMILES | VDR inh | DT40 TDP1 CPT | TDP1 inh | TDP1 cell noCPT | GCN5L2 inh | PLK1 PBD block
CN(C)c1ccc(CNS(=O)(=O)c2ccc3[nH]c4c(c3c2)CCCCC4)cc1 | . | / | . | / | . | /
COc1cc(F)cc(-c2ccc3c(c2)c(-c2cccs2)c(-c2cc(OC)cc(OC)c2)n3C)c1 | . | 18µM | . | 23µM | . | .
CCOc1ccc(-n2ccn3c(CC(C)CC(=O)O)nnc3c2=O)cc1 (configuration not stated) | . | . | . | . | . | /
C=C(C(=O)c1ccccc1)C(CC(=O)c1ccccc1)c1ccccc1 (configuration not stated) | ? | 4.6µM | . | 4.6µM | . | .
CCc1cccc(C)c1NC(=O)c1cc(S(=O)(=O)N2CCOCC2)cn1C | . | . | . | . | . | /
Cc1nn(C)c(C)c1CCNC(=O)Nc1cccc(Cl)c1C | . | . | . | . | . | /
O=C1NC(c2ccc(Br)cc2)=N/C1=C/c1ccco1 | . | 7.3µM | ? | ? | . | .
CCN1CCc2c(sc(NC(=S)NC(=O)c3cccc(F)c3)c2C(N)=O)C1 | ? | ? | . | ? | / | /
Cc1ccc(-n2ncc(C(=O)NCc3cccs3)c2C2CCN(C(=O)OC(C)(C)C)CC2)cc1C | . | 16µM | . | 16µM | . | /
O=C(c1cc([N+](=O)[O-])ccc1Cl)N1CCc2ccccc21 | . | . | . | . | . | .
COc1ccc(OCC(=O)Nc2ccccc2C(=O)Nc2ccc(C(=O)O)cc2)cc1 | . | . | . | . | ? | .
COc1cc(-c2cnc3c(NC=O)cc(-c4ccc(S(C)(=O)=O)cc4)cn23)cc(OC)c1OC | / | 16µM | / | 18µM | / | .
Cc1cccc(C(=O)Nc2cccc(OC(=O)c3cccc(C)c3)c2)c1 | . | . | . | . | . | .
CCOC(=O)c1cc2c(=O)n3cccc(C)c3nc2n(Cc2ccco2)c1=NC(=O)c1cccnc1 | . | 16.4µM | . | ? | . | .
Cc1ccc(S(=O)(=O)NCCc2cc3ccc(C)c(C)c3[nH]c2=O)cc1 | . | ? | . | 18µM | . | .
Cc1ccc(C(=O)/C=C/c2ccc3c(c2)OCO3)o1 | ? | 18µM | . | 21µM | . | .
O=C(Nc1cccc(N2CCC(NCc3cnn(-c4cccc(F)c4)c3)CC2)c1)c1ccncc1 | / | .[9.04 µM] | / | ? | / | /
CCC1CSC(Nc2ccc(C(=O)/C=C/c3ccc(Oc4ccccc4)cc3)cc2)=N1 (configuration not stated) | . | 23µM | . | 16µM | . | .
CC12CC(NC(=O)N1CCc1ccccc1)c1cc(Cl)ccc1O2 (configuration not stated) | . | ? | . | 21µM | . | .
Cc1ccc([C@@H]2CC=C(C(=O)O)CN2S(=O)(=O)c2ccc(C)cc2)cc1 | . | . | . | . | . | .
O=C(Nc1ccc(Cl)cc1Cl)c1cc(S(=O)(=O)N2CCC3(CC2)OCCO3)ccc1F | . | 16µM | . | 16µM | . | /
O=S(=O)(c1ccc(Cl)cc1)N1CCC(c2ccncc2)CC1 | . | ? | . | ? | . | /
c1ccc(CNc2nc3ccccc3c3nc(-c4ccccc4)nn23)cc1 | . | ? | . | 2.6µM | . | /

Compound activity (PubChem BioAssay)
